Where a name gives a salt, the structure may show the parent alone. Unmarked numbers belong to inactive results. Active and inactive are the calls of the source. Calls come from the whole dose curve; as a rule, active = well fitted activation curve with a large enough effect; inconclusive = small, poorly fitted or top-dose-only effect; inactive = flat fitted curve, though single readings scatter. Peptide text beside a SMILES is read from it. * marks the point of attachment. Tfa = O=C(C(F)(F)F)*
experiment: Confirmation and Secondary Assay for Modulators of Hemoglobin Beta Chain Splicing at IVS2 654 locus (AID 910); conditions: HeLa EGFP-654 splicing reporter, GFP fluorescence, 48 h; series mostly up to 46.1 µM; activation (splicing correction): at the top concentration;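 note: HeLa cells stably carrying EGFP split by mutant beta-globin IVS2-654 intron; % of control where 0% means no effect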
Source text: NIH Chemical Genomics Center [NCGC] NIH Molecular Libraries Screening Centers Network [MLSCN] MLSCN Grant: 1 X01 MH080684-01 PI Name: Dr. Ryszard Kole NCGC Assay Overview: Modulation of Alternative Splicing as Therapy Abnormal splicing is associated with a number of diseases, including cancer and genetic diseases such as cystic fibrosis, muscular dystrophy and beta-thalassemia. Alteration of disease associated splicing patterns provides a promising target for treatment. […] Mutations in the second intron of the b-globin gene at positions 654 or 705 are clinically relevant and cause mis-splicing which results in an out of frame gene product. […] EGFP-654 HeLa Cells as screen system. HeLa cell lines were stably transfected with a construct in which the EGFP (enhanced green fluorescent protein) cDNA was interrupted by the second intron of the beta-globin gene (IVS2-654). The ISV2 intron contains mutations which cause mis-splicing of EGFP and premature termination of EGFP which results in a nonfluorescent protein product. […] Expression of the transgene was driven by the CMV promoter. We concluded that a low molecular weight compound, which restored correct splicing of intron 2 would also generate functional EGFP protein, resulting in a fluorescent signal. Thus, the HeLa cells that express the EGFP-654 construct can be used for high throughput screening of a chemical library.
NCGC Assay Protocol Summary: Confirmatory Screening. Freshly thawed HeLa EGFP-654 cells were seeded in 5 ul of optimem media (Invitrogen) containing 2 % fetal calf serum (Hyclone) and 1x penicillin/streptomycin (Invitrogen) at a concentration of 500 cells per well in 1536-well plates. Cells were incubated overnight at 37C in 5% CO2. The next day, cells were treated with DMSO, 500 nM antisense ISV2 654 PNA control oligo, or library compound and allowed to grow at 37C in 5% CO2 for 2 days. The PNA oligo blocked the mutation site in the intron and allowed proper (wild type) splicing to occur, resulting in full length EGFP expression and also allowed for optimization of the assay parameters. Plates were read in the Acumen Explorer (TTP Labtech) using 488 nm laser excitation and 500-520 nm emission PMT filter in a 1 x 8 uM capture mode. Fluorescnet objects ranging in size from 5 to 250 uM were measured and the total peak GFP intensity for each well was used for data analysis. Keywords: Thalassemia, beta-thalassemia, beta-globin, EGFP, ISV2 654, ISV2 705, SSO, PNA, antisense, splicing, MLSMR, MLSCN, NIH Roadmap, qHTS, NCGC

Row | SMILES | activation (splicing correction) | Potency
1 | CC1CCC2(OC1)OC1CC3C4CCC5CC(O)CCC5(C)C4=CCC3(C)C1C2C (stereo not given) | 4.95% | 
2 | Cc1c(S(=O)(=O)O)oc2c1C(=O)C(=O)c1c-2ccc2c1CCCC2(C)C | -0.0732% [at 38.3 µM] | 
3 | C=C[C@](C)(O)CCC1C(=C)CCC2[C@@](C)(CO)CCC[C@@]12C (stereo not given in full) | -2.4% [at 38.3 µM] | 
4 | C=CCSCC(N)C(=O)O (stereo not given) | 2.45% [at 38.3 µM] | 
5 | CC(=O)OC1CCC2C3CCc4cc(O)ccc4C3CCC12C (stereo not given) | 0.785% | 
6 | COc1c(OC)c2occc2c2oc(=O)ccc12 | 4.39% | 
7 | CCC(/C=C/C(C)C1CCC2C3CC=C4CC(O)CC[C@@]4(C)C3CC[C@@]12C)C(C)C (stereo not given in full) | -0.909% [at 38.3 µM] | 
8 | CC(=O)OCC(OC(C)=O)C(OC(C)=O)C(OC(C)=O)C(OC(C)=O)C(COC(C)=O)OC(C)=O (stereo not given) | 6.89% | 
9 | CC(=O)[C@]1(O)CCC2C3C=C(Cl)C4=CC(=O)C5CC5[C@@]4(C)C3CC[C@]21C (stereo not given in full) | 0.805% | 
10 | Nc1ncnc2c1[nH]c(=O)n2C1OC(CO)C(O)C1O (stereo not given) | -1.05% [at 38.3 µM] | 
11 | O=c1cc(-c2ccccc2)oc2cc(O)c(O)cc12 | -7.11% | 
12 | COC(=O)C1C(O)CC[C@@H]2CN3CCc4c([nH]c5ccccc45)C3C[C@@H]12 (stereo not given in full) |  | inactive
13 | Cc1cc(O)cc(O)c1C(=O)O | 0.322% [at 38.3 µM] | 
14 | COc1ccc(C2Oc3cc(OC)cc(OC)c3CC2O)cc1 (stereo not given) | 1.31% [at 38.3 µM] | 
15 | CC(=O)SC1CC2=CC(=O)CC[C@@]2(C)C2CC[C@@]3(C)[C@@H](CC[C@@]34CCC(=O)O4)C12 (stereo not given in full) | -0.71% | 
16 | CC(=O)OCC(=O)[C@@]1(O)CCC2C3CCC4=CC(=O)CC[C@]4(C)C3C(O)C[C@]21C (stereo not given in full) | -1.4% | 
17 | C=CCCCCCCCCCCC/C=C/C(O)COC(C)=O (stereo not given) | -0.596% [at 38.3 µM] | 
18 | CNC1C(O)C(O)C(CO)O[C@H]1OC1C(O[C@@H]2C(O)C(O)[C@@H](N=C(N)N)C(O)C2N=C(N)N)OC(C)[C@]1(O)C=O (stereo not given in full) | 0.143% | 
19 | CC(C)C(NC(=O)C(Cc1ccc(O)cc1)NC(=O)C(NC(=O)C(F)(F)F)C(C)C)C(=O)O (stereo not drawn) (Tfa-Val-Tyr-Val-OH; configuration not given here) | -0.958% [at 38.3 µM] | 
20 | CCC(C)(C)C(=O)OC1CC(C)C=C2C=CC(C)C(CCC3CC(O)CC(=O)O3)C21 (stereo not given) | 29.4% | 

Row | SMILES | activation (splicing correction) | Potency
21 | CC(C)(O)C1CC[C@@]2(C)C3CCC4[C@@]5(C)CCCC(C)(C)C5C(O)C[C@]4(C)[C@]3(C)CC[C@@H]12 (stereo not given in full) | 2.52% [at 38.3 µM] | 
22 | NCCCCC(NC(CCc1ccccc1)C(=O)O)C(=O)N1CCCC1C(=O)O (stereo not given) | -0.573% | 
23 | CCC(C(=O)O)c1ccccc1 (stereo not given) | -0.555% | 
24 | COC1OC(CO)C(OC2OC(C(=O)O)C(OC3OC(COS(=O)(=O)O)C(OC4OC(C(=O)O)C(OC5OC(CO)C(OC6OC(C(=O)O)C(OC7OC(COS(=O)(=O)O)C(OC8OC(C(=O)O)=C[C@H](O)C8OS(=O)(=O)O)C(O)C7NC(C)=O)[C@@H](O)C6O)C(O)C5NC(C)=O)[C@@H](O)C4O)C(O)C3NC(C)=O)[C@@H](O)C2O)C(O)C1NC(C)=O (stereo not given in full) | 0.429% [at 38.3 µM] | 
25 | CC1=C(C(=O)O)N2C(=O)C(NC(=O)C(N)c3ccccc3)C2SC1 (stereo not given) | 7.8% | 
26 | O=c1cc(-c2ccccc2)oc2cccc(O)c12 | -7.41% | 
27 | CC(CCC(=O)O)C1CCC2C3CC[C@H]4CC(O)CC[C@@]4(C)C3CC(O)[C@]12C (stereo not given in full) | 0.859% | 
28 | CC(=O)OC1CC2C(C)(C)C(=O)C3OC3[C@]2(C)C2CC[C@@]3(C)C(c4ccoc4)OC(=O)C4OC43[C@]12C (stereo not given in full) | -1.16% | 
29 | CC1C(O)CC2C(C(=O)O)=CO[C@@H](O[C@H]3OC(CO)C(O)C(O)C3O)C21 (stereo not given in full) | 0.374% [at 38.3 µM] | 
30 | CC(=O)OCC(=O)[C@@]1(O)CCC2C3CC[C@H]4CC(O)CC[C@@]4(C)C3C(=O)C[C@]21C (stereo not given in full) | 0.719% [at 38.3 µM] | 
31 | CCC(C)C(=O)OC1CCC=C2C=CC(C)C(CCC3CC(O)CC(=O)O3)[C@@H]21 (stereo not given in full) | 2.3% [at 38.3 µM] | 
32 | CC(C)=CCC/C(C)=C/COc1ccc2ccc(=O)oc2c1 | 4.59% | 
33 | CCCCCCCCCCCCCCC(C(=O)O)C(O)(CC(=O)OC)C(=O)O (stereo not given) | -0.857% [at 38.3 µM] | 
34 | CC(=O)OC1CC[C@]2(C)C(=CCC3C4CCC(C(C)CCCC(C)C)[C@]4(C)CCC32)C1 (stereo not given in full) | -2.1% [at 38.3 µM] | 
35 | c1ccc2c(c1)CN1CCCC1=N2 |  | inactive
36 | O=C(/C=C(\O)c1ccccc1)c1ccccc1O | -7.49% | 
37 | CC(=O)OC1CCC2(C)C3=C(CCC2C1(C)C)[C@]1(C)CCC(C(C)CCC=C(C)C)[C@]1(C)CC3 (stereo not given in full) | -3.96% | 
38 | CC1(C)C(O)C=C[C@@]2(C)C1CC(=O)O[C@@]1(C)C3=CC(=O)OC(c4ccoc4)[C@]3(C)CCC21 (stereo not given in full) | 3.84% | 
39 | CO[C@@]1(NC(=O)CSCC#N)C(=O)N2C(C(=O)O)=C(CSc3nnnn3C)CSC21 (stereo not given in full) | 3.3% | 
40 | CS(=O)(=O)Nc1cccc(-c2nc(Nc3ccc(F)cc3)c3ccccc3n2)c1 | -0.05% [at 38.3 µM] | 
